According to PubChem BioAssay (Tox21):
Results filed as inconclusive are left out. Calls of active or inactive are those of the source. Unless noted, calls follow the shape of the dose curve; as a rule, active = well fitted curve in the direction sought with a large enough effect in the repeat runs; inconclusive = weak or mixed curves; inactive = no such curve, though single readings can be large; an effect the other way counts as inactive or inconclusive.

Columns and labels:
[1] = target: Estrogen receptor beta (Homo sapiens) (UniProt Q92731); test: qHTS assay to identify small molecule agonists of the estrogen receptor beta (ER-beta) signaling pathway (AID 1259377; active = well fitted activation curve with a large enough effect in the signal ratio in the repeat runs, not every such curve was filed as active; the % refers to the signal ratio)
How it was run: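 Read-out: beta-lactamase FRET fluorescence. Cell line: ER-beta-UAS-bla HEK293T in 2% charcoal-stripped FBS. Exposure: 16 hr at 37C. Substrate step: 2 h at room temperature.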

[2] = target: Estrogen receptor beta (Homo sapiens) (UniProt Q92731); test: qHTS assay to identify small molecule antagonists of the estrogen receptor beta (ER-beta) signaling pathway (AID 1259378; active = well fitted inhibition curve with a large enough effect in the signal ratio in the repeat runs, not every such curve was filed as active; the % refers to the signal ratio)
How it was run: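 ER-beta-UAS-bla HEK293T (GripTite) cells in 2% charcoal-stripped FBS medium were preincubated 6 hr at 37C, dosed with compound, then stimulated with 1 nM E2 (final) for 16 hr; beta-lactamase reporter read by B/G FRET fluorescence after 2 hr substrate loading.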

[3] = qHTS assay to identify small molecule agonists of the androgen receptor (AR) signaling pathway in the presence of an antagonist - cell viability counter screen (AID 1259379);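 also: MDA-kb2 human breast cancer cells carrying an MMTV luciferase reporter; series mostly up to about 92 µM; nearly all actives have a fitted effect of over 25% in size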
How it was run: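 Fluorescence from CellTiter-Fluor, added after 15 hr and read 1 hr later, gave cell viability. Cells were MDA-kb2 exposed to compounds (15 concentrations) in the presence of 3.0uM nilutamide at 37C, 0% CO2.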

[4] = qHTS assay to identify small molecule antagonists of the estrogen receptor beta (ER-beta) signaling pathway - cell viability counter screen (AID 1259382); also: series mostly up to about 92 µM; nearly all actives have a fitted effect of over 55% in size
How it was run: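 Following a 6 hr plating period, HEK293T cells carrying a UAS-driven beta-lactamase reporter under ER-beta control received compounds and 1nM E2 (final). After 16 hr at 37C and 2 hr substrate loading, CellTiter-Glo luminescence indicated viability.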

[5] = qHTS assay to identify small molecule agonists or antagonists of the thyroid stimulating hormone receptor (TSHR) signaling pathway - wild type cell line counter screen (AID 1259384; calls by dose curve)
How it was run: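 Wild-type HEK293 cells were plated 18 h at 37 C/5% CO2, pin-dosed with compound plus Ro20-1724 medium, held 30 min at room temperature, then given cAMP-d2 and anti-cAMP-cryptate; fluorescence was read after 1 h. Fifteen concentrations, triplicate.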

[6] = target: Thyrotropin receptor (Homo sapiens) (UniProt P16473); test: qHTS assay to identify small molecule antagonists of the thyroid stimulating hormone receptor (TSHR) signaling pathway (AID 1259385; calls by dose curve; also: nearly all actives have a fitted effect of over 20% in size)
How it was run: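 TSHR-HEK293 cells were plated and held 18 h at 37C/5% CO2, then given compound plus Ro20-1724 and stimulated with TSH at 1.5 ng/mL final. After 30 min at room temperature, cAMP was detected with cAMP-d2/anti-cAMP-cryptate (1 h) by fluorescence.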

[7] = qHTS assay to identify small molecule agonists of the estrogen receptor alpha (ER-alpha) signaling pathway in the presence of an antagonist - cell viability counter screen (AID 1259386);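 also: series mostly up to about 92 µM; cells exposed to compounds for 22 h at 37 °C before the viability read; nearly all actives have a fitted effect of over 30% in size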
How it was run: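 Cells are starved of estrogens for 5 days in charcoal-stripped serum, seeded for 24hr and co-treated with ICI-182,780 (10.0nM final) and test compounds. After 22hr at 37C, viability is read as CellTiter-Fluor fluorescence.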

[8] = target: Progesterone receptor (Homo sapiens) (UniProt P06401); test: qHTS assay to identify small molecule agonists of the progesterone receptor (PR) signaling pathway (AID 1346784; calls by dose curve; also: nearly all actives have a fitted effect of over 30% in size)
How it was run: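 Compounds were tested for PR agonism in HEK 293T cells bearing a beta-lactamase gene under UAS control. Treatment lasted 16 hr at 37C; signal came from fluorescence of a FRET substrate.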

[9] = qHTS assay to identify small molecule antagonists of the progesterone receptor (PR) signaling pathway - cell viability counter screen (AID 1346798); also: series mostly up to about 92 µM; nearly all actives have a fitted effect of over 50% in size
How it was run: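 Following a 4 hr attachment, PR-UAS-bla HEK293T cells in charcoal-stripped FBS medium were exposed to compounds with R5020 for 16 hr; CellTiter-Glo was added and luminescence read after 30 min at room temperature.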

[10] = qHTS assay to identify small molecule agonists of the progesterone receptor (PR) signaling pathway - cell viability counter screen (AID 1346799; calls by dose curve; also: nearly all actives have a fitted effect of over 45% in size)
How it was run: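 Here, 3,000 PR-UAS-bla HEK293T cells per well were treated with compounds for 16 hr after a 6 hr preincubation at 37C and 5% CO2; cell viability is the CellTiter-Glo luminescence signal.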

[11] = qHTS assay to identify small molecule antagonists of the TGF-beta/Smad signaling pathway - cell viability counter screen (AID 1346824); also: nearly all actives have a fitted effect of over 50% in size
How it was run: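 SBE-bla HEK 293T cells were plated overnight at 37 C, then given compounds in DMSO plus TGF-beta1 (added as 0.25 ng/mL solution) for 5 hr. After the bla read, CellTiter-Glo was added to the same wells and luminescence read after 30 min at room temperature.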

[12] = qHTS assay to identify small molecule agonists of the TGF-beta/Smad signaling pathway - cell viability counter screen (AID 1346829); also: top concentration of the series differs between compounds; nearly all actives have a fitted effect of over 45% in size
How it was run: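 Luminescence from CellTiter-Glo, read after a 30 min room-temperature incubation, gives cell viability of SBE-bla HEK 293T cells treated 5 hr with compounds at 37 C.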

[13] = qHTS assay to identify small molecule agonists of the TGF-beta/Smad signaling pathway (AID 1346859; active = well fitted activation curve with a large enough effect in the signal ratio in the repeat runs, not every such curve was filed as active; the % refers to the signal ratio; also: series mostly up to about 77 µM)
How it was run: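 Each well held 4,000 SBE-bla HEK 293T cells incubated overnight before compound addition; 5 hr later the cleavable FRET substrate went on for 2 hr at room temperature, and fluorescence was read at two emissions.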

[14] = target: Thyrotropin-releasing hormone receptor (Homo sapiens) (UniProt P34981); test: qHTS assay to identify small molecule antagonists of the thyrotropin-releasing hormone receptor (TRHR) signaling pathway (AID 1346877; active = well fitted inhibition curve with a large enough effect in the repeat runs, not every such curve was filed as active; also: series mostly up to about 51 µM)
How it was run: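 Cells (TRHR-HEK293) are plated and kept 18 h at 37 °C/5% CO2. A calcium-sensitive dye is added for 2 h, compound follows for 5 min at room temperature, and TRH is then given at 1 nM final.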

[15] = target: Thyrotropin-releasing hormone receptor (Homo sapiens) (UniProt P34981); test: qHTS assay to identify small molecule agonists of the thyrotropin-releasing hormone receptor (TRHR) signaling pathway (AID 1346891; calls by dose curve; also: series mostly up to about 58 µM)
How it was run: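 Screening of agonists relied on calcium signalling in HEK293 cells expressing human TRHR: dye loading 2 h at 37 °C preceded compound addition and a 3-min fluorescence time course.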

[16] = qHTS assay to identify small molecule agonists of the estrogen receptor beta (ER-beta) signaling pathway - cell viability counter screen (AID 1259380); also: nearly all actives have a fitted effect of over 30% in size
How it was run: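 Same-well viability counter screen. Cells: ER-beta-UAS-bla HEK293T, plated 6 hr before compound, in 2% charcoal-stripped FBS. Compound exposure 16 hr, 37C; viability by CellTiter-Glo luminescence after 30 min at room temperature.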

[17] = target: Progesterone receptor (Homo sapiens) (UniProt P06401); test: qHTS assay to identify small molecule antagonists of the progesterone receptor (PR) signaling pathway (AID 1346795; active = well fitted inhibition curve with a large enough effect in the signal ratio in the repeat runs, not every such curve was filed as active; the % refers to the signal ratio)
How it was run: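 In HEK293T cells bearing the PR-UAS-bla reporter, compound effects on promegestone-driven (1 nM) beta-lactamase expression are assessed after 16 hr using a fluorescent FRET substrate incubated 2 hr at room temperature.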

[18] = target: Estrogen receptor (Homo sapiens) (UniProt P03372); test: qHTS assay to identify small molecule agonists of the estrogen receptor alpha (ER-alpha) signaling pathway in the presence of an antagonist (AID 1259383; calls by dose curve; also: top concentration of the series differs between compounds; nearly all actives have a fitted effect of over 15% in size)
How it was run: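 Cells are hormone-deprived for 5 days (charcoal-stripped FBS, no phenol red), plated for 24hr, spiked with 10.0nM ICI-182,780, then dosed at 15 concentrations. After 22hr at 37C, ONE-Glo luminescence reports ERE-luciferase activity.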

[19] = target: Androgen receptor (Homo sapiens) (UniProt P10275); test: qHTS assay to identify small molecule agonists of the androgen receptor (AR) signaling pathway in the presence of an antagonist (AID 1259381; calls by dose curve; also: nearly all actives have a fitted effect of over 15% in size)
How it was run: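 Cells are MDA-kb2 (human breast carcinoma, MMTV-luc, AR/GR responsive). Nilutamide is present at 3.0uM final throughout; compounds are added at 15 concentrations and incubated 16hr at 37C before ONE-Glo luminescence detection.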
% is scaled to controls: 0 for no effect and ±100 for the full control effect.

Chain of Thyrotropin receptor (Homo sapiens) (P16473 whole entry, looked up): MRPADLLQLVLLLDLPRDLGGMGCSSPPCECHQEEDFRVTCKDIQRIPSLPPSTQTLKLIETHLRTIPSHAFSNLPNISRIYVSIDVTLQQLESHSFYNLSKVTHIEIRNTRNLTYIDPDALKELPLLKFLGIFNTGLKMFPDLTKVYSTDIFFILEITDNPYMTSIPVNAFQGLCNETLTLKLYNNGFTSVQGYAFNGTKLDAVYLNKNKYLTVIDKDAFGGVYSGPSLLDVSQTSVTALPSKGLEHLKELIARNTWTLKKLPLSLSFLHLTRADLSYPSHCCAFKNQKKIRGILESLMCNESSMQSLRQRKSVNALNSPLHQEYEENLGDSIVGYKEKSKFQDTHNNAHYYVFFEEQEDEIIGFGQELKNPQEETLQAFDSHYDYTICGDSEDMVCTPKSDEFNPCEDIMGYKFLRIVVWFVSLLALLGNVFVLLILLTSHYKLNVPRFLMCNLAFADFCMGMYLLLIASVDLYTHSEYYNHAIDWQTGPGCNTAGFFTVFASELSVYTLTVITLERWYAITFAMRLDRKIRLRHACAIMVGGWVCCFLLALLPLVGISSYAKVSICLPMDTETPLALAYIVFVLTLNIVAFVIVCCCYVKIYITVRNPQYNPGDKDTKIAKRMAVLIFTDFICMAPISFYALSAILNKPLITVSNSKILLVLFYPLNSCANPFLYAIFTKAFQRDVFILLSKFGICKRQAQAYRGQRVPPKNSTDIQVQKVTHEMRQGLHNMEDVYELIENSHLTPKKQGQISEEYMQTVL
Chain of Estrogen receptor (Homo sapiens) (P03372 whole entry, looked up): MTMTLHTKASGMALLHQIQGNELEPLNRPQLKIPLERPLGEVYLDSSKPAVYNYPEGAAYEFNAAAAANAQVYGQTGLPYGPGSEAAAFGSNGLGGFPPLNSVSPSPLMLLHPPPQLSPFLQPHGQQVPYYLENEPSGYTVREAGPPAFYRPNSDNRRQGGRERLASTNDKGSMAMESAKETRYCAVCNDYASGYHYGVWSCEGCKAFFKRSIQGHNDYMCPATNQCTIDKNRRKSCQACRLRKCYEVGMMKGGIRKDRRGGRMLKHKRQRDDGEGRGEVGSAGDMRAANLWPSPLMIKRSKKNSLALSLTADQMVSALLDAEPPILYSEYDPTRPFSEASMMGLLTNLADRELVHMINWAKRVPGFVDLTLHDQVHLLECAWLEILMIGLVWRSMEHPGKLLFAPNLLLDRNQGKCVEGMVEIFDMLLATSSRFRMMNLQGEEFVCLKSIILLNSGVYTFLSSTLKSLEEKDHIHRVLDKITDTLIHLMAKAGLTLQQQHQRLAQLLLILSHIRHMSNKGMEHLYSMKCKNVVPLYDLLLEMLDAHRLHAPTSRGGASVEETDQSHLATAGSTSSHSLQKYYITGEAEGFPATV
Chain of Progesterone receptor (Homo sapiens) (P06401 whole entry, looked up): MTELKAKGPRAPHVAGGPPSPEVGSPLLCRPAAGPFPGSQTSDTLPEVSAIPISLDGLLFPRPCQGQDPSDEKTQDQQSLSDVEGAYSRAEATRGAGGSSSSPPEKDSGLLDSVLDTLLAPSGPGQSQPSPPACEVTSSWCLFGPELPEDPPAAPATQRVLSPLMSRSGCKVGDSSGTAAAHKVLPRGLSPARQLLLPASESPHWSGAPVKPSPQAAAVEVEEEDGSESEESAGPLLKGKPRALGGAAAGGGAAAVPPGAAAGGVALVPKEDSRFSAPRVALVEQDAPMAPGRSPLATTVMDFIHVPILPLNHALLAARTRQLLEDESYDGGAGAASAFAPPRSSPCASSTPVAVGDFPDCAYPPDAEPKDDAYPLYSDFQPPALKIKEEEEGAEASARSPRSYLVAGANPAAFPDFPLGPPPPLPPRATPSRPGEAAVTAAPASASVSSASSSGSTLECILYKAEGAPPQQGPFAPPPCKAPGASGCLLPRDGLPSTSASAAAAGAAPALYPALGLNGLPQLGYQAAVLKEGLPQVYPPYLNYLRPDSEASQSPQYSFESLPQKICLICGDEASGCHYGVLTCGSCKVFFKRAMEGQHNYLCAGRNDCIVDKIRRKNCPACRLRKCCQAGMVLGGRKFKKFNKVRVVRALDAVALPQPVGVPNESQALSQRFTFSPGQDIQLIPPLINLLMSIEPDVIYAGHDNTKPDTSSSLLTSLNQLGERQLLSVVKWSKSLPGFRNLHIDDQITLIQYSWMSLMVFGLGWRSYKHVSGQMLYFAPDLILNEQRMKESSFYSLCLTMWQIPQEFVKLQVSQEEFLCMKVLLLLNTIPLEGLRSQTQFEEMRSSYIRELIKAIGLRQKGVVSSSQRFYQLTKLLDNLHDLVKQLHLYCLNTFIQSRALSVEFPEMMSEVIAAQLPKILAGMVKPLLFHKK
Chain of Estrogen receptor beta (Homo sapiens) (Q92731 whole entry, looked up): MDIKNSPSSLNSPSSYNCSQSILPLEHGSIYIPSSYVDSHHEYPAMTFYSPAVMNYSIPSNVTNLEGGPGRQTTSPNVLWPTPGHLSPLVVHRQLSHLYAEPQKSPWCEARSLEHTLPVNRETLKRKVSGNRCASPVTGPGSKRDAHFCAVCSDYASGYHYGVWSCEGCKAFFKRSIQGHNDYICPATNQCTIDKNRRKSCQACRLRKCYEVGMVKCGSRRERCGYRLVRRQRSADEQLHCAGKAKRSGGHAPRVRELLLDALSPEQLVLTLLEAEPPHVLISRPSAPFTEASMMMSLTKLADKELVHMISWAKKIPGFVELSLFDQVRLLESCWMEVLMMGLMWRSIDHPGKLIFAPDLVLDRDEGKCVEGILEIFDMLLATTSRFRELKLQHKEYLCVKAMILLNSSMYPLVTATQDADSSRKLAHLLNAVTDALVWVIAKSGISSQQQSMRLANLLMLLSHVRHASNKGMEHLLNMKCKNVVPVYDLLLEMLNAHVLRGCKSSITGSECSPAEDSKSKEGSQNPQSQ
Chain of Thyrotropin-releasing hormone receptor (Homo sapiens) (P34981 whole entry, looked up): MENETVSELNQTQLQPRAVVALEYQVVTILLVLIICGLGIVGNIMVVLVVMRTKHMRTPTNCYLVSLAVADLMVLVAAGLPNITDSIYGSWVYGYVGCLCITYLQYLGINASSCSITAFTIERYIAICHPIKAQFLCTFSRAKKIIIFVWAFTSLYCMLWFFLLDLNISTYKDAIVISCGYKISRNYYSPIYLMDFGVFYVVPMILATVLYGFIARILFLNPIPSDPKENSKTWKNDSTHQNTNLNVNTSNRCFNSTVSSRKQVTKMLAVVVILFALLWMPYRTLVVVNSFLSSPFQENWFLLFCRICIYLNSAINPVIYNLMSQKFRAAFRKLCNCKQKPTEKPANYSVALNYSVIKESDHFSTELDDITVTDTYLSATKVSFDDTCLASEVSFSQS
Chain of Androgen receptor (Homo sapiens) (P10275 whole entry, looked up): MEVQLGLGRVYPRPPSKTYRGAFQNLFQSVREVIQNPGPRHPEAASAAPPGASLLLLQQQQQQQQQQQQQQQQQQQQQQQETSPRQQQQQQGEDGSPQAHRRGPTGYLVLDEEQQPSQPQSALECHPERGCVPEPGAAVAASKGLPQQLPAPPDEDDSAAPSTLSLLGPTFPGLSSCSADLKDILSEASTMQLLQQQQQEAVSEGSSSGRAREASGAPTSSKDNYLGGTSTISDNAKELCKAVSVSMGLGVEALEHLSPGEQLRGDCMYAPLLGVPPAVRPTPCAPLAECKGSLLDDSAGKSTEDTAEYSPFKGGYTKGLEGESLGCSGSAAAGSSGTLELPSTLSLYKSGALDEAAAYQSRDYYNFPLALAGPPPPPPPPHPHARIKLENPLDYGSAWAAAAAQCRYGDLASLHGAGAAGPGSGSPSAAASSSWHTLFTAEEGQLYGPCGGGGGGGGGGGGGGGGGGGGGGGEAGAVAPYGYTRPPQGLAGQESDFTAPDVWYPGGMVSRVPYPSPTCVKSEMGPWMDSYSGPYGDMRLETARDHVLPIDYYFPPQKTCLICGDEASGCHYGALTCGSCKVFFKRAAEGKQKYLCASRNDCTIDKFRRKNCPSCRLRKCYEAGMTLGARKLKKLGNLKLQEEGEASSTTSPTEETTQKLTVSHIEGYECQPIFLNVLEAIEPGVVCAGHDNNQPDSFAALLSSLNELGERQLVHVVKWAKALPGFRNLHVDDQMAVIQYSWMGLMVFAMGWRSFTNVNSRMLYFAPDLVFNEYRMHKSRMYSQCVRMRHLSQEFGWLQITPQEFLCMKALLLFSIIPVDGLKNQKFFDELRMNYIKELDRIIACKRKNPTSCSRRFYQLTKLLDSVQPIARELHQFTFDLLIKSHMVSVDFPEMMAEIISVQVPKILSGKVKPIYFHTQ

CC(C)C(=O)OC/C=C/c1ccccc1
inactive: outcome [1] | Potency [2] | Potency [3] | outcome [4] | outcome [5] | Potency [6] | Potency [7] | Potency [8] | Potency [9] | Potency [10] | outcome [11] | outcome [12] | outcome [13] | outcome [14] | Potency [15]

O=C1CCC(C2CCCCC2)CC1
inactive: outcome [1] | Potency [2] | Potency [3] | Potency [16] | outcome [4] | outcome [5] | Potency [6] | Potency [7] | Potency [8] | Potency [17] | Potency [9] | outcome [11] | outcome [12] | outcome [13] | outcome [14]

CCCCCCCCCC/C=C/C#N
inactive: outcome [1] | Potency [2] | Potency [3] | Potency [16] | outcome [4] | Potency [18] | outcome [5] | Potency [6] | Potency [7] | Potency [8] | Potency [17] | Potency [9] | Potency [10] | outcome [11] | outcome [12] | outcome [13] | outcome [14] | Potency [15]

CN(C)C(=O)NC1(c2ccccc2)CCN(CCC[C@]2(c3ccc(Cl)c(Cl)c3)CCCN(C(=O)c3ccccc3)C2)CC1
inactive: activation [1] -0.37% [at 19 µM] | activity, negative = inhibition [2] -8.74% [at 19 µM] | activity change, negative = cytotoxicity [3] -7% [at 19 µM] | activity change, negative = cytotoxicity [4] -18% [at 19 µM] | activation [18] -0.618% [at 19 µM] | cAMP activity change [5] -1.66% [at 18.9 µM] | activity change, negative = inhibition [6] -0.429% [at 19 µM] | activation [8] -5.56% [at 19 µM] | activity change, negative = inhibition [17] -8.48% [at 18.9 µM] | activity change, negative = cytotoxicity [10] 3.74% [at 19 µM] | viability change, negative = cytotoxic [11] 0% [at 15.8 µM] | activity change, negative = cytotoxicity [12] 2.25% [at 15.8 µM]

Cc1ccc(C=O)s1
inactive: outcome [1] | Potency [2] | Potency [3] | Potency [16] | outcome [4] | Potency [7] | Potency [8] | Potency [9] | outcome [11] | outcome [12] | outcome [13] | outcome [14] | Potency [15]

COC(=O)N[C@H](C(=O)N[C@@H](Cc1ccccc1)[C@@H](O)CN(Cc1ccc(-c2ccccn2)cc1)NC(=O)[C@@H](NC(=O)OC)C(C)(C)C)C(C)(C)C
inactive: outcome [1] | Potency [2] | Potency [3] | Potency [16] | outcome [5] | Potency [6] | Potency [7] | Potency [8] | Potency [17] | Potency [9] | outcome [11] | outcome [12] | outcome [13] | outcome [14] | Potency [15]

CCOC(=O)c1ccccc1O
inactive: outcome [1] | Potency [2] | Potency [3] | outcome [5] | Potency [6] | Potency [7] | Potency [9] | Potency [10] | outcome [12] | outcome [14]

Cc1ccc(C)c(N)c1
inactive: outcome [1] | Potency [2] | Potency [3] | Potency [16] | outcome [4] | Potency [18] | outcome [5] | Potency [6] | Potency [7] | Potency [8] | Potency [17] | Potency [10] | outcome [11] | outcome [12] | outcome [13] | outcome [14] | Potency [15]

CC(C)CCCCCCc1ccc(OCCOCCO)cc1
inactive: outcome [1] | Potency [2] | Potency [3] | Potency [16] | Potency [19] | outcome [4] | Potency [18] | outcome [5] | Potency [6] | Potency [7] | Potency [8] | Potency [17] | Potency [9] | Potency [10] | outcome [11] | outcome [12] | outcome [13]
